Unmarked numbers belong to inactive results. For some assays here: Measured potencies and affinities stand elsewhere. Calls of active or inactive are those of the source. Unless noted, how the calls were made is not given here.
Key:
[1] = antimalarial activity against Dd2 strain (AID 2302;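 active means growth inhibition above 50% at the single 2 µM test dose, taken to imply half-maximal potency below 2 µM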;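 further: 0% = DMSO untreated growth and 100% = chloroquine plus artemisinin killed control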); details: P. falciparum Dd2 in RBCs, LDH growth readout, 72 h; at 2 µM; stronger effect = higher value
[2] = HepG2 cytotoxicity, primary screen, cytotoxicity control for P. falciparum antimalarial project, cell-based, ATP luminescence (AID 2303;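 active means inhibition above 50%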;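 further: 0% = DMSO wells and 100% = digitonin-killed cells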); details: HepG2 viability, 24-48 h, at 10 µM, stronger effect = higher value
[3] = molecular target: L-lactate dehydrogenase (Plasmodium falciparum (isolate CDC / Honduras)) (UniProt Q27743); assay: PfLDH activity inhibition – cell lysate, 3D7 strain, counter-screen for P. falciparum growth inhibition project (AID 2304);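 further: 0% = vehicle and 100% = reference inhibitor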; details: P. falciparum 3D7 crude extract, LDH APAD/NBT absorbance; at 2 µM; stronger effect = higher value
[4] = inhibition of 3D7 malaria parasite growth – strain 3D7 (AID 2306);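 further: 0% = DMSO wells and 100% = chloroquine plus artemisinin control wells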; details: P. falciparum 3D7 erythrocytic growth, LDH absorbance, 72 h; at 2 µM; stronger effect = higher value
[5] = molecular target: Calcium-dependent protein kinase 1 (Plasmodium falciparum (isolate 3D7)) (UniProt P62344); assay: PfCDPK1 kinase inhibitors, biochemical, TCAMS library (AID 1159585; cut-off not given, nearly all actives have IC50 up to about 0.98 µM;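 further: inhibitors leave more ATP so luminescence rises with inhibition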); details: recombinant PfCDPK1, Kinase-Glo ATP depletion luminescence
[6] = molecular target: Plasmodium falciparum protein kinase 6 (PK6, PF3D7_1337100) (UniProt Q8IDW1); assay: PfPK6 kinase inhibitors, biochemical, TCAMS library (AID 1159586); details: recombinant PfPK6, Kinase-Glo ATP depletion luminescence
[7] = molecular target: Protein kinase 7 (PK7), Plasmodium falciparum 3D7 (PF3D7_0213400) (UniProt Q7YTF7); assay: inhibition of Plasmodium PK7 catalytic activity – biochemical, TCAMS antimalarial set, Kinase-Glo luminescence (AID 1159587); details: recombinant PfPK7, Kinase-Glo ATP depletion luminescence
[8] = molecular target: Calcium-dependent protein kinase 4 (Plasmodium falciparum (isolate 3D7)) (UniProt Q8IBS5); assay: PfCDPK4 kinase inhibitors, biochemical, TCAMS library (AID 1159588; cut-off not given, nearly all actives have IC50 up to about 0.91 µM); details: recombinant PfCDPK4, Kinase-Glo ATP depletion luminescence
Calcium-dependent protein kinase 4 (Plasmodium falciparum (isolate 3D7)), sequence (Q8IBS5 whole entry, looked up): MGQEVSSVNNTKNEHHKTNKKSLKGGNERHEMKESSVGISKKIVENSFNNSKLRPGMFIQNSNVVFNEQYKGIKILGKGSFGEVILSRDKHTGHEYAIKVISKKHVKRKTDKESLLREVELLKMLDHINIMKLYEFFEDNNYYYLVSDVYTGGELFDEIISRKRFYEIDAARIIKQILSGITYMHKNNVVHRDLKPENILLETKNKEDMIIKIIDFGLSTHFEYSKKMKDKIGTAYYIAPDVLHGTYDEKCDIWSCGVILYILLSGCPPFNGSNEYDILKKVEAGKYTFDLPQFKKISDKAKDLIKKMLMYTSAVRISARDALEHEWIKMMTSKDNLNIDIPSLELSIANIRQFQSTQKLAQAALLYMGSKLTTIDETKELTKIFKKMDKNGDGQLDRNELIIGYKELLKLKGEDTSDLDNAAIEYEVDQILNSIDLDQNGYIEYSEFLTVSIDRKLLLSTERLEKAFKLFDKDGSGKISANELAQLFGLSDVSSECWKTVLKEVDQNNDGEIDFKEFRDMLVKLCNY

Calcium-dependent protein kinase 1 (Plasmodium falciparum (isolate 3D7)), sequence (P62344 whole entry, looked up): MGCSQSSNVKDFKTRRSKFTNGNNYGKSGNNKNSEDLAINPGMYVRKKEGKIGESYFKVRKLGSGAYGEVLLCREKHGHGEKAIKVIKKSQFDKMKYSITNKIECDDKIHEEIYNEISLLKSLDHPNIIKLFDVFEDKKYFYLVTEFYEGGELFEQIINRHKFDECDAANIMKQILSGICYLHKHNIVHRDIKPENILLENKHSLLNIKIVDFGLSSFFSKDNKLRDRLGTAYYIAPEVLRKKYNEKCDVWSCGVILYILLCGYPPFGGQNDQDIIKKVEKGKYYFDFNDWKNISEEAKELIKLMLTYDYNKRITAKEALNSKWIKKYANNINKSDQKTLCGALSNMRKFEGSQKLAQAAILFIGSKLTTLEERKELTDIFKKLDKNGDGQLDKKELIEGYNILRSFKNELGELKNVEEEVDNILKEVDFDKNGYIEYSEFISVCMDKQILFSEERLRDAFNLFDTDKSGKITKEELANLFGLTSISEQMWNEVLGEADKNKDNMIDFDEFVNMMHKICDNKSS
Protein kinase 7 (PK7), Plasmodium falciparum 3D7 (PF3D7_0213400), sequence (Q7YTF7 1-343): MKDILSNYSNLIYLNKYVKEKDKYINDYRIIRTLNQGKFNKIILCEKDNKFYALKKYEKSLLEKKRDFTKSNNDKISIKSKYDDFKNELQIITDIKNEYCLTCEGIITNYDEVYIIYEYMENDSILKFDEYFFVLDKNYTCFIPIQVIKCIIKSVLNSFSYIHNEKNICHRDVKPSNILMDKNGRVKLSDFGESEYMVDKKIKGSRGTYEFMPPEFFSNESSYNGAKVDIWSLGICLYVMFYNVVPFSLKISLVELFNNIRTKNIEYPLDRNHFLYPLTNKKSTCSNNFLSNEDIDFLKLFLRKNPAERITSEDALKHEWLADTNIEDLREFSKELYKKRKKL
L-lactate dehydrogenase (Plasmodium falciparum (isolate CDC / Honduras)), sequence (Q27743 whole entry, looked up): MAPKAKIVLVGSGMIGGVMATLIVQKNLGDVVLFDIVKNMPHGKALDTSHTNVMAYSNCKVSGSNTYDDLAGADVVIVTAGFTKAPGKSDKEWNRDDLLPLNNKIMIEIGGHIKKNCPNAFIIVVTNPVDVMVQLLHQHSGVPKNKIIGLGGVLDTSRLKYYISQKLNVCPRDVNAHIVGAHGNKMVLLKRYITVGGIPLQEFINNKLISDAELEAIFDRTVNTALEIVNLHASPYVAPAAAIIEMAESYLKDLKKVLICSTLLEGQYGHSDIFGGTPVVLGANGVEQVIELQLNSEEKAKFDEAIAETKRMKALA
Plasmodium falciparum protein kinase 6 (PK6, PF3D7_1337100), sequence (Q8IDW1 1-305): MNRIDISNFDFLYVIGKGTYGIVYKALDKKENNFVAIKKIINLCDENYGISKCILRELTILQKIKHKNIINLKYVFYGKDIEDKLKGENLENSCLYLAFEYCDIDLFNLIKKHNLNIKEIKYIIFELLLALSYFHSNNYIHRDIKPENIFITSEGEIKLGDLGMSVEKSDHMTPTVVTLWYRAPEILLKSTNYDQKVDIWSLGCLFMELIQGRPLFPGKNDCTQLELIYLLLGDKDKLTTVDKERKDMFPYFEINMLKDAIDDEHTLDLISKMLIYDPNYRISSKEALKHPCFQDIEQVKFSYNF

SMILES	growth inhibition [1]	inhibition [2]	inhibition [3] [%]	growth inhibition [4]	outcome [5]	outcome [6]	outcome [7]	outcome [8]
CC(C)C[C@@H](NC(=O)OC(C)(C)C)C(=O)Nc1ccc(Cc2ccc(NC(=O)[C@@H](CC(C)C)NC(=O)OC(C)(C)C)cc2)cc1	96% (active)	8%	6	96% (active)	inactive	inactive	inactive	inactive
NC(N)=NN=C1C=Cc2cccc3cccc1c23	49%	9%	1	100% (active)	inactive	inactive	inactive	inactive
Cc1nc(C)c(CC(=O)Nc2ccc(-c3ccc(-c4nc5ccc(C(F)(F)F)cc5[nH]4)s3)cc2)s1	29%	57% (active)	-8	90% (active)	inactive	inactive	inactive	inactive
COc1ccc(CCC(C)N2C[C@@H](N)[C@H](c3cn(C)c4cnccc34)C2)cc1 (stereo not given in full)	-4%	5%	-1	98% (active)	inactive	inactive	inactive	inactive
Cn1c(Sc2ncnc3sccc23)nc2ccccc21	100% (active)	-12%	5	100% (active)	inactive	inactive	inactive	inactive
CCOC(=O)COc1cccc(CNc2ccc3nc(N)nc(N)c3c2)c1	99% (active)	18%	4	100% (active)	inactive	inactive	inactive	inactive
CN1CCN(Cc2ccc(OCc3cccc(COc4ccc(CN5CCN(C)CC5)cc4I)c3)c(I)c2)CC1	69% (active)	93% (active)	0	92% (active)	inactive	inactive	inactive	inactive
CC(=O)Nc1ccc(CN(Cc2ccc(F)cc2)Cc2ccc3c(c2)OCO3)cc1	87% (active)	3%	6	91% (active)	inactive	inactive	inactive	inactive
Cc1cccc2[nH]c(-c3ccc(-c4ccc(NC(=O)c5cncn5C)cc4)s3)nc12	30%	49%	4	102% (active)	inactive	inactive	inactive	inactive
O=S(=O)(NCCN1CCCC1)c1ccc(-c2ccc(CNCc3ccc(F)cc3)cc2)cc1	44%	42%	4	94% (active)	inactive	inactive	inactive	inactive
CCCCCCNC(=O)C1Cc2c([nH]c3ccccc23)C2(CCN(CCc3ccccc3)CC2)N1 (stereo not given)	34%	41%	4	96% (active)	inactive	inactive	inactive	inactive
Fc1ccc2nc(-c3ccc(-c4cccc(CN5CCN(CCN6CCOCC6)CC5)c4)cc3)[nH]c2c1	100% (active)	35%	4	101% (active)	inactive	inactive	inactive	inactive
CCN(CC)CCCn1c(N)c(-c2nc3ccccc3[nH]2)c2nc(C#N)c(C#N)nc21	99% (active)	8%	2	100% (active)	inactive	inactive	inactive	inactive
Cc1ccc(C)c2sc(N(CCCn3ccnc3)C(=O)C=Cc3cccs3)nc12	93% (active)	20%	0	101% (active)	inactive	inactive	inactive	inactive
Cc1ccc(-n2cc(CNCC3CCN(CCO)CC3)c(-c3ccc(F)cc3)n2)cc1	18%	29%	-1	91% (active)	inactive	inactive	inactive	inactive
COc1ccccc1N1CCN(C(C(=O)NCc2ccc3c(c2)OCO3)c2ccc3c(c2)OCCCO3)CC1 (stereo not given)	13%	15%	5	88% (active)	inactive	inactive	inactive	inactive
COc1ccc2nc(C)cc(NCc3cccc4ccccc34)c2c1	72% (active)	28%	-7	102% (active)	inactive	inactive	inactive	inactive
O=C(NC1CC1)C1CCN(Cc2cc3ccccc3n2Cc2ccc(Cl)cc2)CC1	96% (active)	16%	-1	95% (active)	inactive	inactive	inactive	inactive
O=C(/C=C/c1ccc(Cl)c(Cl)c1)NCCCCCN1CCC(NC(=O)Nc2cc(Cl)cc(Cl)c2)CC1	5%	98% (active)	-8	94% (active)	inactive	inactive	inactive	inactive
O=C(NCc1ccc2c(c1)OCO2)c1nn(CCN2CCC(N3CCCC3)CC2)cc1-c1ccc(Cl)c(Cl)c1	17%	21%	-2	94% (active)	inactive	inactive	inactive	inactive

SMILES	growth inhibition [1]	inhibition [2]	inhibition [3] [%]	growth inhibition [4]	outcome [5]	outcome [6]	outcome [7]	outcome [8]
O=[N+]([O-])c1ccc(C(O)CNCCc2ccccc2)cc1OCc1ccccc1 (stereo not given)	67% (active)	-6%	-1	94% (active)	inactive	inactive	inactive	inactive
Cc1cc(Cl)ccc1OC(C)C(=O)N1CCc2ccccc21 (stereo not given)	78% (active)	8%	-2	94% (active)	inactive	inactive	inactive	inactive
Cc1cccc2[nH]c(-c3ccc(-c4ccc(CN5CCN(C6CCN(C)CC6)CC5)cc4)s3)nc12	101% (active)	97% (active)	-4	101% (active)	inactive	inactive	inactive	inactive
CCCNC(=O)c1cncc(-c2ccc(CNC3Cc4ccccc4C3)cc2)c1	21%	9%	-8	97% (active)	inactive	inactive	inactive	inactive
CCCCN(CCCC)CC(O)c1cc(-c2ccc(Cl)cc2)nc2c(Cl)cc(Cl)cc12 (stereo not given)	97% (active)	-12%	1	97% (active)	inactive	inactive	inactive	inactive
COc1ccc2nccc(NCC3(O)CCN(CCc4ccc5c(c4)OCCO5)CC3)c2n1	87% (active)	35%	3	100% (active)	inactive	inactive	inactive	inactive
Cc1cccc(NC(=O)NCc2ccccc2)n1	2%	14%	-2	97% (active)	inactive	inactive	inactive	inactive
CCC(NCc1ccc(-c2cncc(C(=O)NCC(C)C)c2)cc1)c1ccccc1 (stereo not given)	8%	14%	2	86% (active)	inactive	inactive	inactive	inactive
Cc1ncsc1CCN1C(=O)CC2(C1=O)C(=O)N(Cc1ccccc1)c1ccc(Cl)cc12 (stereo not given)	46%	0%	1	86% (active)	inactive	inactive	inactive	inactive
CC(C)COc1ccc(Cl)cc1Cc1ccc(-c2nc3ccc(Cl)cc3[nH]2)o1	96% (active)	19%	-1	97% (active)	inactive	inactive	inactive	inactive
COc1ccc(C(c2ccc(N(C)C)cc2)c2ccc(N(C)C)cc2)cc1	99% (active)	72% (active)	1	101% (active)	inactive	inactive	inactive	inactive
CC(C)(C)CC(=O)Nc1ccc(Nc2cc(-c3ccncc3)cc3ncc(C(N)=O)cc23)cc1	85% (active)	5%	7	97% (active)	inactive	inactive	inactive	inactive
O=C1NC(=S)NC1=CC=Cc1ccc([N+](=O)[O-])o1	30%	7%	2	82% (active)	inactive	inactive	inactive	inactive
CN1CCN(c2ccc(Nc3nc(N)c4ccn(C5CCC5)c4n3)cc2)CC1	47%	-3%	2	93% (active)	inactive	inactive	inactive	inactive
Cc1[nH]cnc1CSCCNC(N)=NCCCCCCCCN=C(N)NCCSCc1nc[nH]c1C	95% (active)	24%	-10	96% (active)	inactive	inactive	inactive	inactive
CN1CCN(Cc2c(O)ccc3c(=O)c(Oc4ccc(C(C)(C)C)cc4)c(C(F)(F)F)oc23)CC1	88% (active)	-13%	4	99% (active)	inactive	inactive	inactive	inactive
N#Cc1ccc(CNCCCCCCCNCc2ccc(-c3ccccc3)cc2)cc1	10%	19%	3	87% (active)	inactive	inactive	inactive	inactive
N#Cc1ccc(C(=O)Nc2ccc(Cl)c(N3CCN(CCc4ccccc4)CC3)c2)cc1	35%	5%	5	90% (active)	inactive	inactive	inactive	inactive
O=c1cc(NCCCNCc2cc(Br)cs2)[nH]c2ccccc12	5%	11%	-2	85% (active)	inactive	inactive	inactive	inactive
O=C(/C=C/c1ccc(Cl)c(Cl)c1)NCCCCCN1CCCC(C(=O)Nc2ccc(F)c(Cl)c2)C1 (stereo not given)	2%	28%	1	99% (active)	inactive	inactive	inactive	inactive

Reference: PubChem BioAssay
